# Measurements: PubChem BioAssay
# Several values for one entry are separate records, joined by “and”; a condition that tells them apart may be missing. Equal entries are not always repeated. Inconclusive results are not listed. Activity calls are given as the source filed them.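 How the source made its calls, unless noted: active means thallium flux through the channel raised or lowered by more than 3 SD from vehicle-only wells, actives on both sides; inactive means the rest.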
# Tests used:
# [1] = reducers of polyQ inclusions in PC12 cells, cell-based, NGF-treated PC12, GFPQ80 (AID 1614); settings: PC12 NGF-treated GFP-polyQ80 inclusion reduction;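 further: lower means fewer inclusions and 0 means no inclusions at all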
# F380Y = experiment: modulators of BK channel variants, profiling panel, selectivity assay, cell-based, U2OS BacMam, thallium flux, beta subunits (AID 1259406); settings: at 30 µM;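 further: initial slope of Thallos dye fluorescence rise after thallium is added; log ratio against the mean of 0.3% DMSO vehicle wells on the same plate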
# F380Y/beta1 = experiment: as above; settings: at 30 µM
# F380Y/beta2Delta = experiment: as above; settings: at 30 µM
# F380Y/beta4 = experiment: as above; settings: at 30 µM
# [2] = biological target: Calcium-activated potassium channel subunit alpha-1 (Homo sapiens) + Leucine-rich repeat-containing protein 26 (Homo sapiens) (UniProt Q12791+Q2I0M4); experiment: as above; settings: F380Y/Slo1WT/gamma1, at 30 µM
# Calcium-activated potassium channel subunit alpha-1 (Homo sapiens) + Leucine-rich repeat-containing protein 26 (Homo sapiens), sequence (Q2I0M4 whole entry, looked up, one chain of several): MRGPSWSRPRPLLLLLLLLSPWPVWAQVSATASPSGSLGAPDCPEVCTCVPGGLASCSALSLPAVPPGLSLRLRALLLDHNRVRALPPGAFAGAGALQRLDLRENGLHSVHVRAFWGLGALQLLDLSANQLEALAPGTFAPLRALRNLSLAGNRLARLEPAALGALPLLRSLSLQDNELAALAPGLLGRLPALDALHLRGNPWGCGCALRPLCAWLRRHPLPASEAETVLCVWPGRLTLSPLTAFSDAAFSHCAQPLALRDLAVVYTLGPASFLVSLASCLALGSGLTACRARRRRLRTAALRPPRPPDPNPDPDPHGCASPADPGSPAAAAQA
# R275C = experiment: as above; settings: at 30 µM
# R275C/beta1 = experiment: as above; settings: at 30 µM
# R275C/beta2Delta = experiment: as above; settings: at 30 µM
# R275C/beta4 = experiment: as above; settings: at 30 µM
# R275C/Slo1WT/beta2 = experiment: as above; settings: at 30 µM
# [3] = growth inhibition of DIPG glioma cells, dose response, cell-based, JHH-DIPG-1, MIPE4.0, CellTiter-Glo, qHTS (AID 1347062; cut-off not given, nearly all actives have AC50 up to about 27 µM); settings: JHH-DIPG-1 viability, CellTiter-Glo ATP luminescence
# [4] = growth inhibition of DIPG glioma cells, dose response, cell-based, SU-DIPG-IV, MIPE4.0, CellTiter-Glo, qHTS (AID 1347063; cut-off not given, nearly all actives have AC50 up to about 30 µM;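 further: compound exposure lasted 48 hours before the viability readout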); settings: SU-DIPG-IV viability, CellTiter-Glo ATP luminescence
# [5] = liver-stage malaria parasite growth inhibition, primary screen, cell-based, HepG2, luciferase luminescence, HepG2 viability (AID 624349; in the data active means parasite load remaining mostly below about 12%, no sharp cut-off; inactive means mostly above about 10%;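 further: 100% = mean of DMSO negative control wells on the same plate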); settings: P. berghei liver stage in HepG2, luciferase luminescence, concentration not given here; parasite load remaining: stronger effect = lower value; viability: measured here: HepG2 viability without parasites
# [6] = SU-DIPG-VI glioma cell viability, MIPE4.0 library, CellTiter-Glo luminescence, qHTS (AID 1347066; cut-off not given, nearly all actives have AC50 up to about 30 µM;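 further: cells exposed to compound for 48 hours before readout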); settings: CellTiter-Glo ATP luminescence
structure (smiles),measurement,setting,value
CN/C(=C\[N+](=O)[O-])NCCSCc1ccc(CN(C)C)o1,inclusion score,[1],2
same,log fold change Tl+ flux,F380Y,-0.0669 (inactive)
same,log fold change Tl+ flux,F380Y/beta1,-0.0094 (inactive)
same,log fold change Tl+ flux,F380Y/beta2Delta,0.0319 (inactive)
same,log fold change Tl+ flux,F380Y/beta4,0.0499 (inactive)
same,log fold change Tl+ flux,[2],-0.0244 (inactive)
same,log fold change Tl+ flux,R275C,0.017 (inactive)
same,log fold change Tl+ flux,R275C/beta1,0.0242 (inactive)
same,log fold change Tl+ flux,R275C/beta2Delta,-0.00414 (inactive)
same,log fold change Tl+ flux,R275C/beta4,-0.0213 (inactive)
same,log fold change Tl+ flux,R275C/Slo1WT/beta2,-0.015 (inactive)
CC(C)OC(=O)C(C)(C)Oc1ccc(C(=O)c2ccc(Cl)cc2)cc1,inclusion score,[1],0
same,outcome,[3],inactive
same,outcome,[4],inactive
same,log fold change Tl+ flux,F380Y,-0.0417 (inactive)
same,log fold change Tl+ flux,F380Y/beta1,-0.0557 (inactive)
same,log fold change Tl+ flux,F380Y/beta2Delta,-0.0352 (inactive)
same,log fold change Tl+ flux,F380Y/beta4,0.00294 (inactive)
same,log fold change Tl+ flux,[2],-0.00437 (inactive)
same,log fold change Tl+ flux,R275C,-0.0206 (inactive)
same,log fold change Tl+ flux,R275C/beta1,-0.021 (inactive)
same,log fold change Tl+ flux,R275C/beta2Delta,0.00724 (inactive)
same,log fold change Tl+ flux,R275C/beta4,0.00518 (inactive)
same,log fold change Tl+ flux,R275C/Slo1WT/beta2,0.0641 (inactive)
COc1ccc2c(c1)C(=O)N(CCc1ccc(S(=O)(=O)NC(=O)NC3CCCCC3)cc1)C(=O)C2(C)C,parasite load remaining,[5],128% (inactive)
same,viability,[5],79.4%
O=C(O)CCc1nc(-c2ccccc2)c(-c2ccccc2)o1,log fold change Tl+ flux,F380Y,0.0468 (inactive)
same,log fold change Tl+ flux,F380Y/beta1,0.171 (active)
same,log fold change Tl+ flux,F380Y/beta2Delta,0.0584 (inactive)
same,log fold change Tl+ flux,F380Y/beta4,0.0201 (inactive)
same,log fold change Tl+ flux,[2],0.0291 (inactive)
same,log fold change Tl+ flux,R275C,-0.025 (inactive)
same,log fold change Tl+ flux,R275C/beta1,0.113 (active)
same,log fold change Tl+ flux,R275C/beta2Delta,0.0648 (inactive)
same,log fold change Tl+ flux,R275C/beta4,0.0678 (inactive)
same,log fold change Tl+ flux,R275C/Slo1WT/beta2,0.0514 (inactive)
O=C1CN(/N=C/c2ccc([N+](=O)[O-])o2)C(=O)N1,inclusion score,[1],2
COC(=O)C1=C(C)NC(C)=C(C(=O)OCCN(C)Cc2ccccc2)C1c1cccc([N+](=O)[O-])c1 (stereo not given),log fold change Tl+ flux,F380Y,-0.089 (inactive)
same,log fold change Tl+ flux,F380Y/beta1,-0.0357 (inactive)
same,log fold change Tl+ flux,F380Y/beta2Delta,-0.158 (active)
same,log fold change Tl+ flux,F380Y/beta4,-0.137 (active)
same,log fold change Tl+ flux,[2],-0.059 (inactive)
same,log fold change Tl+ flux,R275C,-0.031 (inactive)
same,log fold change Tl+ flux,R275C/beta1,-0.044 (inactive)
same,log fold change Tl+ flux,R275C/beta2Delta,0.0144 (inactive)
same,log fold change Tl+ flux,R275C/beta4,0.196 (active)
same,log fold change Tl+ flux,R275C/Slo1WT/beta2,0.00258 (inactive)
CC(C)(C)NCC(O)c1ccc(O)c(CO)c1 (stereo not given),inclusion score,[1],2
same,outcome,[3],inactive
same,outcome,[4],inactive
same,outcome,[6],inactive
COc1ccc2cc([C@H](C)C(=O)O)ccc2c1,inclusion score,[1],2
same,outcome,[3],inactive
same,outcome,[4],inactive
same,outcome,[6],inactive
same,log fold change Tl+ flux,F380Y,0.000985 (inactive)
same,log fold change Tl+ flux,F380Y/beta1,0.0107 (inactive)
same,log fold change Tl+ flux,F380Y/beta2Delta,0.00769 (inactive)
same,log fold change Tl+ flux,F380Y/beta4,-0.000569 (inactive)
same,log fold change Tl+ flux,[2],0.0442 (inactive)
same,log fold change Tl+ flux,R275C,-0.0405 (inactive)
same,log fold change Tl+ flux,R275C/beta1,-0.0361 (inactive)
same,log fold change Tl+ flux,R275C/beta2Delta,-0.0194 (inactive)
same,log fold change Tl+ flux,R275C/beta4,-0.0294 (inactive)
same,log fold change Tl+ flux,R275C/Slo1WT/beta2,0.0377 (inactive)
COCCCOc1ccnc(CS(=O)c2nc3ccccc3[nH]2)c1C (stereo not given),parasite load remaining,[5],32% (inactive) and 56.4% (inactive)
same,viability,[5],108% and 71%
same,outcome,[3],inactive
same,outcome,[4],inactive
same,outcome,[6],inactive
